Shiga inhibitor: A qHTS for Small Molecule Inhibitors of Shiga Toxin; Vero cells, Shiga toxin protein synthesis inhibition reporter; inhibition, % at 38.7 µM; 9.2% of 290,000 active; in the data active = inhibition mostly above about 28%, no sharp cut-off; inactive = mostly below about 43%; also: 0% is about no effect
MARV entry inh: qHTS for inhibitors of binding or entry into cells for Marburg Virus; Potency, µM (series often up to 37.8 µM), for inactives: at the highest dose activity change, negative = inhibition, usual class: inhibitors; Marburg virus pseudotyped entry inhibition, cell reporter; 1.8% of 300,000 active; calls by dose curve; tested in HEK293 cells; also: potency is read from the fitted curve at half-maximal effect; % is scaled to controls: 0 for no effect and ±100 for the full control effect
CHX counter: Cycloheximide Counterscreen for Small Molecule Inhibitors of Shiga Toxin. cell reporter, cycloheximide protein synthesis inhibition counterscreen. max response, %. 12% of 300,000 active. AID 2314, 2010; in the data active = max response mostly above about 13%, no sharp cut-off; inactive = mostly below about 14%; also: read at 38.3 µM for the half of the compounds with a filed dose; 0% is about no effect
Lassa entry inh: qHTS for Inhibitors of binding or entry into cells for Lassa Virus; Lassa virus pseudotype entry inhibition, cell reporter; Potency, µM (titrated, usually from 37.9 µM), for inactives: at the top dose activity change, negative = inhibition, most hits filed as inhibitors; 1.2% of 300,000 active; calls by dose curve; tested in HEK293 cells; also: potency is read from the fitted curve at half-maximal effect; % is scaled to controls: 0 for no effect and ±100 for the full control effect; nearly all actives have a fitted effect of over 50% in size
An asterisk follows results filed as active; i = inactive; ? = inconclusive; . = no result given; [ ] = remark or other dose. Sampled rows, rich in hits. Any-hit rate of the full collection: about 12%.

SMILES	Shiga inhibitor	MARV entry inh	CHX counter	Lassa entry inh
COc1cc2c(c(OC)c1OC)C(c1ccc(C)cc1)CC(=O)O2 (centres undefined)	i	.	3	.
O=C(O)c1cccc(Nc2ncnc3sccc23)c1	41	?	25*	?
Cc1ccc(C)c(NC(=O)c2cc(S(=O)(=O)N3CCCc4ccccc43)ccc2F)c1	.	.	.	-29%[46.1 µM]
Cc1ccc2cc([N+](=O)[O-])ccc2n1	1	22%[46.1 µM]	12	18%
C=CCOc1ccc(CNc2nccs2)cc1OCC	18	14%	10	-5%
Cc1ccc(C(=O)N2CCN(S(=O)(=O)N3CCCCCC3)CC2)cc1	-8	12%[46.1 µM]	-4	-2%[46.1 µM]
CCOc1ccc(-c2cc(C)n3nc(C(=O)Nc4cc(Cl)ccc4O)cc3n2)cc1	.	?	.	0%[46.1 µM]
O=C(OCc1nnc(-c2ccc(Cl)cc2)o1)C12CC3CC(CC(O)(C3)C1)C2	118*	28%[46.1 µM]	39*	5%
CC(C)(C)Nc1nc2cc([N+](=O)[O-])ccc2o1	48*	.	17*	.
COc1ccccc1OCCCCn1c(-c2ccc(Cl)cc2)nc2ccccc2c1=O	.	4%[46.1 µM]	.	31%[46.1 µM]
COc1ccc(C/C(N)=N/OC(=O)c2cccs2)cc1	38	.	19	.
Cc1ccc(-n2ncc3c(Nc4ccccc4C)ncnc32)cc1	.	.	.	4%[46.1 µM]
O[C@@H]1COC2[C@@H](O)CO[C@@H]21 (some centres undefined)	-2	.	12	.
COc1cc(/C=N/O)ccc1OCc1ccc(Cl)cc1	70	.	37*	.
Cc1nn(-c2ccccc2)c(C)c1/C=N/N1CCN(c2ccccn2)CC1	12	14%[46.1 µM]	4	2%
O=C(O)c1ccc(-n2nc(C(F)(F)F)cc2-c2cccs2)cc1	31	.	1	.
Cc1ccc(/C=N/NC(=O)CNC(=O)c2cccs2)cc1	19	.	15*	.
Cc1cccc(NC(=O)CN2C(=O)N/C(=C\c3ccc(-c4cccc(C(=O)O)c4)o3)C2=O)c1	174*	4%[46.1 µM]	54*	6%[46.1 µM]
O=C(Nc1ccc(Cl)cc1)c1csc(-c2ccncc2)n1	10	?	16	?
Cc1cccc(-c2nnc3sc(-c4ccccc4C)nn23)c1	46*	?	11	-11%
OCC1CCCN(C(=S)NCCc2ccccc2)C1 (centres undefined)	36	12%	33*	?
CCOC(=O)Cc1csc(NC(=O)/C=C/c2ccccc2Cl)n1	71*	?	38*	?
CSc1nn2cc(CCN3CCOCC3)c(-c3ccc(F)cc3)nc2c1C#N	-5	-12%[46.1 µM]	6	?
COc1cc(/C=N/Nc2ccc(Cl)c(C(=O)O)c2)ccc1OC(=O)c1ccccc1F	70*	-38%[46.1 µM]	29*	?
COc1ccc(-c2ccc(C3C4C=CCC(C)C4C(=O)N3Cc3ccccc3)c(F)c2)cc1 (centres undefined)	13	.	20	.
SMILES	Shiga inhibitor	MARV entry inh	CHX counter	Lassa entry inh
CCOC(=O)N1C2=NC(C(=O)OC)=C(C(=O)OC)[C@@H]3N(C)c4ccccc4[C@]23C[C@H]1C(=O)OC	-1	2%[14.2 µM]	23*	?
CN1C(=O)C(C(=O)Nc2ccccc2F)c2ccccc21 (centres undefined)	20	7%	-5	-2%
CCN1CCN(C(=O)c2cc3c(OC)c(OC)c(OC)cc3[nH]2)CC1	-3	.	-2	.
O=C(c1ccccc1)c1ccccc1	-3	.	3	.
Brc1ccc(-c2csc(Nc3nc(-c4ccc(Br)cc4)cs3)n2)cc1	42	-18%[46.1 µM]	22*	-12%[46.1 µM]
Cc1cc(C)nc(N/N=C/c2ccccc2OCc2ccc(Br)cc2)n1	79*	-2%	29*	17%
CCN(CC)c1ccc(/C=N/NC(=O)c2nnn(-c3nonc3N)c2C(C)C)c(O)c1	-17	2.5µM*	3	?
NC(=O)c1c(NC(=O)c2ccccc2F)sc2c1CCCC2	83*	?	49*	?
COc1ccc(OC)c(NC(=O)CSc2nc3n[nH]c(C)c3c(=N)n2-c2cccc(Cl)c2C)c1	-2	18µM*	25*	-6%[46.1 µM]
O=C(N/N=C/c1cc2ccccc2[nH]1)c1ccccc1Cl	39	24%[46.1 µM]	16*	?
CCOC(=O)Nc1ccc2c(c1)nc(CN1CCN(C(C)=O)CC1)n2C	3	?	-3	11%
C=C(C)CCN1C(=O)NC(c2ccccc2)C(C(C)=O)=C1C (centres undefined)	.	7%[14.2 µM]	.	?
Fc1cccc(Nc2cc(-n3cccn3)ncn2)c1	51*	-22%	49*	4%
CCN(CC)C(=O)c1sc2nc(-c3ccc(OC)cc3)cn2c1C	77*	5%	38*	4%

High-throughput results as filed in PubChem BioAssay.
